We go through 8 compounds from the supplement of paper PMC9446081.

Test in all cases: relative enzymatic activity vs untreated control (fraction); higher = less inhibition
Holding throughout (settings): 100 µM; incubation time: 2 h at 37 C

The test system of one experiment is DNA gyrase. The method, then: (§1)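 In vitro enzymatic inhibition assays (ProFoldin kits) for 12 purified essential E. coli enzymes or complexes, each treated with 218 active antibacterial compounds at 100 µM for 2 h at 37°C. Read-outs were fluorescence or absorbance (phosphate detection, dye binding), converted to activity via standard curves and expressed relative to untreated DMSO controls.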

The target of another experiment is DNA helicase (UniProt P0ACB1). The method, then:
as §1

The target in a further experiment is DNA ligase (UniProt B1XA82). The method, then:
as §1

The next experiment concerns the target DNA polymerase (UniProt P10443). The method, then:
as §1

The target of another experiment is DNA primase (UniProt P0ABS7). The method, then:
as §1

For a further experiment, the target named is GlmU (UniProt A7ZTU1). The method, then:
as §1

The next experiment deals with Guanlyate kinase (UniProt Q0TBG1). The method, then: as §1
Guanlyate kinase, sequence (Q0TBG1 whole entry): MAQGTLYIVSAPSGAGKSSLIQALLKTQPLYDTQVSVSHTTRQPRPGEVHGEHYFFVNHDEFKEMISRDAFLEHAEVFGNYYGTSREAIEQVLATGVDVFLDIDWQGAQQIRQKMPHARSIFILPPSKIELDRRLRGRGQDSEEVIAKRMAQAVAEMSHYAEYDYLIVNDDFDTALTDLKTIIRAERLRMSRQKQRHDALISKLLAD
For the next experiment, the target named is MurA (UniProt Q3YX52). The method, then: as §1
MurA, sequence (Q3YX52 whole entry): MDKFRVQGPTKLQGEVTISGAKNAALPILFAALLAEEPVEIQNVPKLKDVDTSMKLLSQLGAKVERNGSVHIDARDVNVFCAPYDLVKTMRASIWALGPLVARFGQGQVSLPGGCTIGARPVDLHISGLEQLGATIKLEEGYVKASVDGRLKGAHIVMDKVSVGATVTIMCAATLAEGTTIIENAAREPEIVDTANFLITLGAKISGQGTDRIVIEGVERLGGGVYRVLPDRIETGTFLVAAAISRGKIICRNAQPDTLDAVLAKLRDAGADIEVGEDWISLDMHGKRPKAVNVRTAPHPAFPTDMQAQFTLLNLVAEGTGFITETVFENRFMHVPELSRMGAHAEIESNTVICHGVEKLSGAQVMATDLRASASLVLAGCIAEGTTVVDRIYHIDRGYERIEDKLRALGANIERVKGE
The target in the next experiment is T1, MurD (UniProt P14900).
T1 sequence (whole entry): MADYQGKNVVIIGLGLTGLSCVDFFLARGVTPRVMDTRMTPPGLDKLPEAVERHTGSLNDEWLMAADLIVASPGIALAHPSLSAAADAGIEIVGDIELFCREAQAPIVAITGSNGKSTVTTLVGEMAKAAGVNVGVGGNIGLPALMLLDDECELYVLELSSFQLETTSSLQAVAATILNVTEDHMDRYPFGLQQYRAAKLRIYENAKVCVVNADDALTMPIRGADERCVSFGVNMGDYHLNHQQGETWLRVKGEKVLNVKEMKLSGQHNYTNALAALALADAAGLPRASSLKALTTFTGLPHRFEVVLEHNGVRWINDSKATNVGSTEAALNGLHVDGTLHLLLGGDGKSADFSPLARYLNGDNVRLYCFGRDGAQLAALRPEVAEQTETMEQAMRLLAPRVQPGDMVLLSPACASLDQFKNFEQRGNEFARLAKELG
The method, then: as §1

Another experiment concerns the target T2, MurF (UniProt P11880).
T2 sequence (whole entry): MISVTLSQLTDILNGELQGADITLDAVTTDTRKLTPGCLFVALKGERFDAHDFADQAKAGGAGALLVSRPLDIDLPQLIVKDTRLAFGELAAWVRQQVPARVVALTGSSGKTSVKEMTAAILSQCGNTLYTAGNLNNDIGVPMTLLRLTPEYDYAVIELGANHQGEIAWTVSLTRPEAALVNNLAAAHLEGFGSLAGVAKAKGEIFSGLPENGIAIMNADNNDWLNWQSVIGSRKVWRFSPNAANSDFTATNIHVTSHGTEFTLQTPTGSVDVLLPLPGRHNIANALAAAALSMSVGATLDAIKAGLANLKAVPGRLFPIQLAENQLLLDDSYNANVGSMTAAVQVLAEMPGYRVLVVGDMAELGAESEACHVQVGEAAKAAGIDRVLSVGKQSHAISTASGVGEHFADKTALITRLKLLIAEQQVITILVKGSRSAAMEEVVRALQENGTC
On the procedure:
as §1

The subject of a further experiment is RNA polymerase. The method, then: as §1

SMILES strings stand for the structures. ± gives the standard deviation of the averaged measurements.

DNA helicase, sequence (P0ACB1 whole entry): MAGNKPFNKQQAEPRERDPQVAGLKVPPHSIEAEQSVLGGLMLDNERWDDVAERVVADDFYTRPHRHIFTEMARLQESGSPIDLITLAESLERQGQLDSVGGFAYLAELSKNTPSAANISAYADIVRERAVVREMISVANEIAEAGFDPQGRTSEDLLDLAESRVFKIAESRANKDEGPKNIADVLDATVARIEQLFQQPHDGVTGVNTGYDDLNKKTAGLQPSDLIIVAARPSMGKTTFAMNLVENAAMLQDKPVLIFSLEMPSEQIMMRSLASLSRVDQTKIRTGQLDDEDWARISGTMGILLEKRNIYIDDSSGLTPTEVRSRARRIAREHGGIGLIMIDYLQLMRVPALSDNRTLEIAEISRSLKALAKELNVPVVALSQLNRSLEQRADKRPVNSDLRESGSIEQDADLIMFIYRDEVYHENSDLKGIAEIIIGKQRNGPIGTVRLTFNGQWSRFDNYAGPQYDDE
GlmU, sequence (A7ZTU1 whole entry, looked up): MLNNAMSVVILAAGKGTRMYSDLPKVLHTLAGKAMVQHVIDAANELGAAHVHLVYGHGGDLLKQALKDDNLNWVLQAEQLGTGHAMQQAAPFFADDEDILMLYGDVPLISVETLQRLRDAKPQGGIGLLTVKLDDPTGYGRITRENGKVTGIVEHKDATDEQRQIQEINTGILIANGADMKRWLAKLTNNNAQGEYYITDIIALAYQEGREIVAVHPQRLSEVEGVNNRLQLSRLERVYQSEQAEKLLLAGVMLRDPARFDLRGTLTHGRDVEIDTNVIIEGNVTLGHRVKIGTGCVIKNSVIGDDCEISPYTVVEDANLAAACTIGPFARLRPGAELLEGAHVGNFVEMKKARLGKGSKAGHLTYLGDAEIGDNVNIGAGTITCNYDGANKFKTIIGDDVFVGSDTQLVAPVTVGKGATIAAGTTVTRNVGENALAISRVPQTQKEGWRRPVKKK
DNA primase, sequence (P0ABS7 whole entry): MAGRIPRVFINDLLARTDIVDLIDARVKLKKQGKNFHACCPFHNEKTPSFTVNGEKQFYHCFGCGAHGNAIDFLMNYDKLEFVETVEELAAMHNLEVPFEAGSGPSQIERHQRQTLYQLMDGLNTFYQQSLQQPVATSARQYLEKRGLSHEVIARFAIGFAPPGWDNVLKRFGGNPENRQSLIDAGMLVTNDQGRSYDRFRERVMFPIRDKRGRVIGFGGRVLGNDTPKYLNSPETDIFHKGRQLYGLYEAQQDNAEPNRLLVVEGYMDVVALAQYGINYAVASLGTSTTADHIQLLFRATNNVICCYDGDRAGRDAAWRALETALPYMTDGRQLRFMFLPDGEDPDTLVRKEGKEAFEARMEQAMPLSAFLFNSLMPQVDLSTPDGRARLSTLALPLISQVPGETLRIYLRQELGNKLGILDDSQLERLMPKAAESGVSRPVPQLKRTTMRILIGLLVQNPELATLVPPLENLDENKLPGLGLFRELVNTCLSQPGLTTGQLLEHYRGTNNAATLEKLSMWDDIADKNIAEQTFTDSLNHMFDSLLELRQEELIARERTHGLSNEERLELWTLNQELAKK
DNA ligase, sequence (B1XA82 whole entry): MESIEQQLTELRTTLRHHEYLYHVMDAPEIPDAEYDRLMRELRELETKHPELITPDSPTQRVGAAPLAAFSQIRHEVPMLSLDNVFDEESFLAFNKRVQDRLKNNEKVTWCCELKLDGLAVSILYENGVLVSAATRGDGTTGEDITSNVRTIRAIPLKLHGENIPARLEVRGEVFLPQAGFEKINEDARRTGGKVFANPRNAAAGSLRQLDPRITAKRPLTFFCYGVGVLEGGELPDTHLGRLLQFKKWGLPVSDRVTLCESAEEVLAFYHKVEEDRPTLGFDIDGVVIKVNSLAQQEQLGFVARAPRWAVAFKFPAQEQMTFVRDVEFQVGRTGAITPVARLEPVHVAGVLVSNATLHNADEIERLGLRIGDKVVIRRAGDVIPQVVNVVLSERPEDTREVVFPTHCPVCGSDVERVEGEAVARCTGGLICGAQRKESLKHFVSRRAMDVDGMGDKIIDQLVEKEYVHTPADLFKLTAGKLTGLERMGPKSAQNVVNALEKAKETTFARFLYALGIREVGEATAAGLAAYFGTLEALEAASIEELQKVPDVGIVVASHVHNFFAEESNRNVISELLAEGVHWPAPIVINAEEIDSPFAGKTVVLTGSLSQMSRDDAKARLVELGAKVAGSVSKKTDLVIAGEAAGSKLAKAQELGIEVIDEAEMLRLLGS
DNA polymerase, sequence (P10443 whole entry): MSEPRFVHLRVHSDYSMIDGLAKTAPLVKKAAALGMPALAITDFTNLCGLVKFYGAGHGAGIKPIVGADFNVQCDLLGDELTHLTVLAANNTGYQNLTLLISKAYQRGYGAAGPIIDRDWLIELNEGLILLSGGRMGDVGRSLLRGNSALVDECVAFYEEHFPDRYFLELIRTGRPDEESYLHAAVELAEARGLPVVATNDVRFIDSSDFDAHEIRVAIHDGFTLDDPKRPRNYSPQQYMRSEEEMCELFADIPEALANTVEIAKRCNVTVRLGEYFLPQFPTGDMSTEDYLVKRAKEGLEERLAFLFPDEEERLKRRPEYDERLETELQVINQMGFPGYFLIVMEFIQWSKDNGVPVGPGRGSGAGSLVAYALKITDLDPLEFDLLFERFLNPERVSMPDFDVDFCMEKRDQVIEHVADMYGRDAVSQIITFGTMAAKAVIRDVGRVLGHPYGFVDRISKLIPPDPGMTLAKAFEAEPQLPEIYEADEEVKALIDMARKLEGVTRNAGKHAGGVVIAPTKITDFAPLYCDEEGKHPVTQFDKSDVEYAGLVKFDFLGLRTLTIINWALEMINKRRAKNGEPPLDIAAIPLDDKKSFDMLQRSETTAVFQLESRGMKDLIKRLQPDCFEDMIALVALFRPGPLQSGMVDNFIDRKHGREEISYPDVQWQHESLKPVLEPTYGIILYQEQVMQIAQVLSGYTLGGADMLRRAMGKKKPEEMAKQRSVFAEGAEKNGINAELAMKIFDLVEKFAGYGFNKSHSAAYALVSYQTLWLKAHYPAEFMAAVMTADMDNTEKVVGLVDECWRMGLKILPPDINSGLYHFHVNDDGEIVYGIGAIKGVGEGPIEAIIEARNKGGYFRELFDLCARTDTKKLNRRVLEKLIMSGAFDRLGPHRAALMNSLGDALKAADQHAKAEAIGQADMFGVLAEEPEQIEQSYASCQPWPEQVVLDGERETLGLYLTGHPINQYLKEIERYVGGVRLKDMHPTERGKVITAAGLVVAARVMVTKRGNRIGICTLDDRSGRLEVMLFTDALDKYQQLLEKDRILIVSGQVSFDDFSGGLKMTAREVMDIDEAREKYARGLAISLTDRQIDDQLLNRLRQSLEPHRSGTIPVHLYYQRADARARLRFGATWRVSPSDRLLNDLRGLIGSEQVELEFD

Take `O=C(NO)c1cn(-c2cccc(C(=O)N3CCC4(CC3)C(=O)NCN4c3ccccc3)c2)nn1`: the relative enzymatic activity was not above 0 in the experiment on DNA gyrase; 0.0673 ± 0.0027 in the experiment with DNA helicase; 0.205 ± 0.025 in the experiment with DNA ligase; 0.00452 ± 0.00034 with DNA polymerase; not above 0 with DNA primase; 0.656 ± 0.088 in the experiment with GlmU. Further, the relative enzymatic activity with Guanlyate kinase was not above 0; in the experiment with MurA, 0.245 ± 0.072; in the experiment with MurD it was 0.36 ± 0.22; in the experiment with MurF, 0.634 ± 0.13; in the experiment with RNA polymerase, 0.00747 ± 0.0021.

With `Cl.N=C(N)n1cccn1`, the relative enzymatic activity was 0.0897 ± 0.13 in the experiment on DNA gyrase; 0.649 ± 0.3 in the experiment with DNA helicase; 1.13 ± 0.067 with DNA ligase; 1.15 ± 0.22 in the experiment with DNA polymerase; 0.868 ± 0.027 with DNA primase; 1.014 ± 0.0039 in the experiment with GlmU. Also, the relative enzymatic activity in the experiment with Guanlyate kinase was 0.902 ± 0.2; with MurA, 0.813 ± 0.052; with MurD, 0.613 ± 0.43; in the experiment with MurF, 0.939 ± 0.23; in the experiment with RNA polymerase, 0.787 ± 0.012.

Consider `Oc1c(Cl)cc(Cl)c2cccnc12`, for which the relative enzymatic activity in the experiment with DNA gyrase stood at 0.515 ± 0.28; with DNA helicase it was 0.476 ± 0.16; in the experiment with DNA ligase it was 1.11 ± 0.24; in the experiment with DNA polymerase it was 1.11 ± 0.21; in the experiment with DNA primase it was 0.637 ± 0.12; with GlmU it was 1.21 ± 0.19. Also, the relative enzymatic activity was 0.854 ± 0.039 with Guanlyate kinase; 0.88 ± 0.26 with MurA; 0.642 ± 0.46 in the experiment with MurD; 0.98 ± 0.18 with MurF; 0.7619 ± 0.0022 in the experiment on RNA polymerase.

As for `CON=C(C(=O)N[C@@H]1C(=O)N2C(C(=O)O)=C(CSc3nc(=O)c(O)nn3C)CS[C@H]12)c1csc(N)n1`, the relative enzymatic activity in the experiment with DNA gyrase was found to be 0.722 ± 0.42; with DNA helicase, 0.448 ± 0.015; with DNA ligase, 0.961 ± 0.042; with DNA polymerase, 1.05 ± 0.24; in the experiment with DNA primase, 0.8 ± 0.022; with GlmU it was 0.861 ± 0.055. Also, the relative enzymatic activity came to 0.984 ± 0.11 in the experiment with Guanlyate kinase; 0.0646 ± 0.0061 with MurA; 0.568 ± 0.39 with MurD; 0.955 ± 0.25 with MurF; 0.524 ± 0.35 in the experiment on RNA polymerase.

On to `O=C(O)P(=O)(O)O`, for which the relative enzymatic activity stood at 0.105 ± 0.15 with DNA gyrase; 0.549 ± 0.16 in the experiment with DNA helicase; 0.871 ± 0.14 in the experiment with DNA ligase; 0.703 ± 0.39 with DNA polymerase; 0.775 ± 0.04 with DNA primase; 1 ± 0.014 with GlmU. The relative enzymatic activity with Guanlyate kinase was determined as 0.914 ± 0.092; with MurA, 0.79 ± 0.12; in the experiment with MurD, 0.6 ± 0.4; with MurF it was 0.945 ± 0.24; in the experiment with RNA polymerase, 0.8 ± 0.14.

For `COC1=C(N)C(=O)c2nc(-c3nc(C(=O)O)c(C)c(-c4ccc(OC)c(OC)c4O)c3N)ccc2C1=O`, the relative enzymatic activity in the experiment with DNA gyrase stood at 0.611 ± 0.34; in the experiment with DNA helicase it was 0.19 ± 0.014; in the experiment with DNA ligase, 0.732 ± 0.11; in the experiment with DNA polymerase, 1.03 ± 0.48; with DNA primase, 0.602 ± 0.05; in the experiment with GlmU it was 0.789 ± 0.23. Besides, the relative enzymatic activity worked out at 0.6758 ± 0.0058 with Guanlyate kinase; 0.072 ± 0.019 with MurA; 0.596 ± 0.39 with MurD; 1 ± 0.23 with MurF; 0.291 ± 0.026 with RNA polymerase.

In the case of `NC(=O)N/N=C/c1ccc([N+](=O)[O-])o1`, the relative enzymatic activity is 0.691 ± 0.48 in the experiment on DNA gyrase; 0.657 ± 0.29 with DNA helicase; 0.974 ± 0.26 in the experiment with DNA ligase; 1.04 ± 0.16 with DNA polymerase; 0.761 ± 0.072 in the experiment with DNA primase; 1.006 ± 0.004 with GlmU. The relative enzymatic activity amounted to 0.751 ± 0.048 with Guanlyate kinase; 0.504 ± 0.021 in the experiment with MurA; 0.507 ± 0.66 with MurD; 0.962 ± 0.21 with MurF; 0.734 ± 0.088 in the experiment with RNA polymerase.

For the compound `Cc1ccc(S(=O)(=O)O)cc1.NC1CCN(c2nc3c(cc2F)c(=O)c(C(=O)O)cn3-c2ccc(F)cc2F)C1.O` (stereo not drawn), the relative enzymatic activity with DNA gyrase was found to be 1.41 ± 0.49; in the experiment with DNA helicase, 0.509 ± 0.054; with DNA ligase it was 1.02 ± 0.043; with DNA polymerase, 1.15 ± 0.22; with DNA primase, 0.892 ± 0.035; with GlmU it was 0.991 ± 0.05. The relative enzymatic activity with Guanlyate kinase turned out to be 0.699 ± 0.11; in the experiment with MurA, 0.644 ± 0.029; in the experiment with MurD, 0.935 ± 0.86; with MurF, 1.01 ± 0.21; in the experiment with RNA polymerase it was 0.771 ± 0.031.
